The results in this text go back to PubChem BioAssay (EPA / NIEHS).

Each structure is given as a SMILES string. The source made the active and inactive calls. The calls were made as follows: active = hit-call score of the fitted dose curve at least 0.9, where 1 is the maximum; inactive = score below 0.9.

Read-out in experiment [1]: C-C motif chemokine 2 (Homo sapiens) (UniProt P13500)
The experiment in a line: BSK_KF3CT_MCP1: BioMAP Diversity Plus: KF3CT Assay for Monocyte Chemoattractant Protein 1 (MCP1/CCL2) Biomarker Activity (AID 2283073). Particulars: primary human keratinocytes with fibroblasts; actives raise or lower the signal. In outline: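 Human keratinocyte–foreskin fibroblast co-culture; MCP-1 measured by ELISA 24 h after dosing. Bidirectional fit vs DMSO; cytotoxicity tracked by SRB total protein in parallel cultures.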

Read-out in experiment [2]: Matrix Metallopeptidase 9 (MMP9), MMP9 (gene 4318)
The experiment in a line: BSK_KF3CT_MMP9: BioMAP Diversity Plus: KF3CT Assay for Matrix Metallopeptidase 9 (MMP9) Biomarker Activity (AID 2283074).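 As to AC50: MMP9 protein level quantified by ELISA in the co-culture.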 As to conditions: primary human keratinocytes with fibroblasts; actives raise or lower the signal. In outline:
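Human keratinocyte/foreskin fibroblast co-culture; compound added; 24 h; MMP-9 by ELISA; bidirectional fit vs DMSO baseline.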

Read-out in experiment [3]: urokinase plasminogen activator (uPA), PLAU (gene 5328)
Nature of the experiment: BSK_KF3CT_uPA: BioMAP Diversity Plus: KF3CT Assay for urokinase plasminogen activator (uPA) Biomarker Activity (AID 2283075). As to conditions: primary human keratinocytes with fibroblasts; actives raise or lower the signal. Summed up: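 ELISA readout of uPA, analyzed for signal gain or loss relative to DMSO, from a human primary keratinocyte–foreskin fibroblast co-culture measured 24 h after chemical treatment.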

Read-out in experiment [4]: CD40, CD40 (gene 958)
The experiment in a line: BSK_LPS_CD40: BioMAP Diversity Plus: LPS Assay for CD40 Biomarker Activity (AID 2283076). Particulars: primary human HUVEC with PBMC; actives raise or lower the signal. Summed up: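 HUVEC plus PBMC co-culture stimulated with LPS; CD40 quantified by ELISA 24 h after compound dosing. Fitting was bidirectional relative to DMSO. SRB staining of parallel cultures flagged overt cytotoxicity.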

Read-out in experiment [5]: E-selectin (Homo sapiens) (UniProt P16581)
Nature of the experiment: BSK_LPS_Eselectin: BioMAP Diversity Plus: LPS Assay for Eselectin Biomarker Activity (AID 2283077). As to conditions: primary human HUVEC with PBMC; actives raise or lower the signal. In outline: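 Human umbilical vein endothelial cells co-cultured with PBMC under LPS stimulation; cell-surface E-selectin measured by ELISA 24 h after dosing. Change in either direction versus DMSO, with SRB total-protein staining in parallel cultures for cytotoxicity.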

Read-out in experiment [6]: Interleukin-8 (IL8), CXCL8 (gene 3576)
Nature of the experiment: BSK_LPS_IL8: BioMAP Diversity Plus: LPS Assay for Interleukin-8 (IL8) Biomarker Activity (AID 2283078). Particulars: primary human HUVEC with PBMC; actives raise or lower the signal. In outline: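 Human umbilical vein endothelial cells co-cultured with PBMC, LPS-stimulated, exposed to compound for 24 h. IL-8 quantified by ELISA; fitted in both directions against DMSO, with SRB total-protein staining of parallel cultures for cytotoxicity.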

Experiment [7] can be described thus: BSK_LPS_SRB: Viability Assessment in the BioMAP Diversity Plus: LPS Assay (AID 2283079).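 Also: total protein by sulforhodamine B absorbance as a cytotoxicity measure; measured one day after compound addition; fitted in both directions against DMSO so loss or gain of signal counts.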 As to conditions: primary human HUVEC with PBMC. Summed up: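 Co-culture of human umbilical vein endothelial cells and PBMC, read 24 h after dosing. Total protein by 0.1% SRB staining after 10% TCA fixation, absorbance at 560 nm; bidirectional fit against DMSO.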
Read-out in experiment [8]: Interleukin-1 alpha (IL1a), IL1A (gene 3552)
The experiment in a line: BSK_LPS_IL1a: BioMAP Diversity Plus: LPS Assay for Interleukin-1 alpha (IL1a) Biomarker Activity (AID 2283080). As to conditions: primary human HUVEC with PBMC; actives raise or lower the signal. In outline: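 Human umbilical vein endothelial cells co-cultured with PBMC and stimulated with LPS; IL-1a measured by ELISA 24 h after dosing. Bidirectional fitting against DMSO; cytotoxicity checked by SRB staining in parallel cultures.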

Read-out in experiment [9]: Monocyte Chemoattractant Protein-1 (MCP1), CCL2 (gene 6347)
The experiment in a line: BSK_LPS_MCP1: BioMAP Diversity Plus: LPS Assay for Monocyte Chemoattractant Protein-1 (MCP1) Biomarker Activity (AID 2283081).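 As to AC50: secreted MCP-1 protein quantified by ELISA in culture supernatant.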 As to conditions: primary human HUVEC with PBMC; actives raise or lower the signal. In outline:
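Human umbilical vein endothelial cells co-cultured with PBMC, LPS-stimulated; secreted MCP-1 measured by ELISA 24 h after compound addition. Bidirectional curve fitting against DMSO baseline; SRB total-protein staining in parallel cultures for cytotoxicity.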

The nature of experiment [10]: BSK_LPS_PGE2: BioMAP Diversity Plus: LPS Assay for Prostaglandin E2 (PGE2) Biomarker Activity (AID 2283082).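 As to AC50: secreted prostaglandin E2 measured by ELISA in LPS-stimulated co-culture.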 Particulars: primary human HUVEC with PBMC; actives raise or lower the signal. In outline:
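Endpoint derived from bidirectional curve fitting versus DMSO of ELISA-measured PGE2 in LPS-stimulated human primary vascular co-culture (HUVEC with PBMC) harvested at 24 h.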

Read-out in experiment [11]: Macrophage colony-stimulating factor (MCSF), CSF1 (gene 1435)
The experiment in a line: BSK_LPS_MCSF: BioMAP Diversity Plus: LPS Assay for Macrophage colony-stimulating factor (MCSF) Biomarker Activity (AID 2283083). Particulars: primary human HUVEC with PBMC; actives raise or lower the signal. Summed up: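 HUVEC–PBMC co-culture, M-CSF measured by ELISA 24 h after chemical dosing. Fitted in both directions relative to DMSO as negative control; overt cytotoxicity assessed by SRB total-protein staining in parallel cultures.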

Read-out in experiment [12]: Tissue Factor, F3 (gene 2152)
Nature of the experiment: BSK_LPS_TissueFactor: BioMAP Diversity Plus: LPS Assay for Tissue Factor Biomarker Activity (AID 2283084). Particulars: primary human HUVEC with PBMC; actives raise or lower the signal. In outline: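 Human umbilical vein endothelial cells co-cultured with PBMC were dosed with compound. Cell-surface CD142 was measured by ELISA 24 h later. Activity was fitted bidirectionally against DMSO, with SRB total-protein staining in parallel cultures for cytotoxicity.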

Read-out in experiment [13]: Tumor necrosis factor (Homo sapiens) (UniProt P01375)
Nature of the experiment: BSK_LPS_TNFa: BioMAP Diversity Plus: LPS Assay for Tumour Necrosis Factor alpha (TNFa) Biomarker Activity (AID 2283085). As to conditions: primary human HUVEC with PBMC; actives raise or lower the signal. In outline:
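Primary human vascular co-culture of HUVEC and PBMC; TNFa ELISA 24 h after treatment, analysed as increase or decrease relative to DMSO control.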

Read-out in experiment [14]: Vascular cell adhesion molecule 1 (VCAM1), VCAM1 (gene 7412)
The experiment in a line: BSK_LPS_VCAM1: BioMAP Diversity Plus: LPS Assay for Vascular cell adhesion molecule 1 (VCAM1) Biomarker Activity (AID 2283086). As to conditions: primary human HUVEC with PBMC; actives raise or lower the signal. In outline: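 Primary human vascular co-culture (umbilical vein endothelium plus PBMC) stimulated with LPS received chemical; 24 h later VCAM-1 was read by ELISA. Overt cytotoxicity was assessed by sulforhodamine B staining of parallel cultures at the same time point.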

Read-out in experiment [15]: CD38, CD38 (gene 952)
Nature of the experiment: BSK_SAg_CD38: BioMAP Diversity Plus: SAg Assay for CD38 Biomarker Activity (AID 2283087). Particulars: primary human HUVEC with PBMC; actives raise or lower the signal. In outline:
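Fluorescence ELISA of cell-surface CD38 served as the read-out, with either increase or decrease fitted against DMSO controls. Cells were a human umbilical vein endothelium plus PBMC co-culture under SEB/TSST-1 stimulation, measured 24 h after dosing.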

Read-out in experiment [16]: CD40, CD40 (gene 958)
Nature of the experiment: BSK_SAg_CD40: BioMAP Diversity Plus: SAg Assay for CD40 Biomarker Activity (AID 2283088). Particulars: primary human HUVEC with PBMC; actives raise or lower the signal. In outline:
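HUVEC plus PBMC co-culture, superantigen-activated, with CD40 read by ELISA 24 h after dosing. Curves fitted in both directions against DMSO. Overt cytotoxicity checked by parallel SRB total-protein staining.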

Read-out in experiment [17]: CD69, CD69 (gene 969)
Nature of the experiment: BSK_SAg_CD69: BioMAP Diversity Plus: SAg Assay for CD69 Biomarker Activity (AID 2283089).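 As to AC50: cell surface CD69 protein quantified by ELISA with fluorescence detection.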 Particulars: primary human HUVEC with PBMC; actives raise or lower the signal. In outline: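 Endothelial/PBMC co-culture; chemical added; 24 h incubation; CD69 ELISA with fluorescence detection; bidirectional fit vs DMSO.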

Read-out in experiment [18]: Monocyte Chemoattractant Protein-1 (MCP1), CCL2 (gene 6347)
The experiment in a line: BSK_SAg_MCP1: BioMAP Diversity Plus: SAg Assay for Monocyte Chemoattractant Protein-1 (MCP1) Biomarker Activity (AID 2283090). Particulars: primary human HUVEC with PBMC; actives raise or lower the signal. Summed up: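 MCP-1 levels in the endothelial–PBMC SAg co-culture were quantified by ELISA at 24 h post-dosing; both increases and decreases versus DMSO scored. Cytotoxicity monitored by SRB total protein in parallel cultures.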

Read-out in experiment [19]: Monokine induced gamma interferon (MIG), CXCL9 (gene 4283)
Nature of the experiment: BSK_SAg_MIG: BioMAP Diversity Plus: SAg Assay for Monokine induced gamma interferon (MIG) Biomarker Activity (AID 2283092). Particulars: primary human HUVEC with PBMC; actives raise or lower the signal. In outline: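 Measures CXCL9 protein by ELISA in a human vascular primary-cell co-culture (umbilical vein endothelium with PBMC) 24 h after chemical addition. Activity is scored up or down from the DMSO control.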

Chain of E-selectin (Homo sapiens) (P16581 whole entry, looked up): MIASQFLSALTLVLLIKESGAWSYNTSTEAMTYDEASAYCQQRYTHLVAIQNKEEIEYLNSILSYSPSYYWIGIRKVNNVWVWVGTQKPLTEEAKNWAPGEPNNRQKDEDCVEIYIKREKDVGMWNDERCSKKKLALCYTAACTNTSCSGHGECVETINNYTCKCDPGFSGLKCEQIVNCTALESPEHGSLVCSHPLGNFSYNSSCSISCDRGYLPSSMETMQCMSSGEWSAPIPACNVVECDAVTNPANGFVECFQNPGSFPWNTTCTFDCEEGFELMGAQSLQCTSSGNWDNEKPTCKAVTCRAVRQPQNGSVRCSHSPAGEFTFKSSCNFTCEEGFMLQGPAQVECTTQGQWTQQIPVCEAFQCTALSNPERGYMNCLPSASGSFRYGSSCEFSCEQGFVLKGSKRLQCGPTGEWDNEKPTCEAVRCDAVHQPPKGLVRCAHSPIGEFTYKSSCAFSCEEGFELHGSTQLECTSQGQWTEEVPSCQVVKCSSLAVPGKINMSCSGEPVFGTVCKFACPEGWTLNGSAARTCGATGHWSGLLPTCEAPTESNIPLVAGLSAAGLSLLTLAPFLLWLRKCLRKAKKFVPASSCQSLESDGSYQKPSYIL
Chain of Tumor necrosis factor (Homo sapiens) (P01375 whole entry, looked up): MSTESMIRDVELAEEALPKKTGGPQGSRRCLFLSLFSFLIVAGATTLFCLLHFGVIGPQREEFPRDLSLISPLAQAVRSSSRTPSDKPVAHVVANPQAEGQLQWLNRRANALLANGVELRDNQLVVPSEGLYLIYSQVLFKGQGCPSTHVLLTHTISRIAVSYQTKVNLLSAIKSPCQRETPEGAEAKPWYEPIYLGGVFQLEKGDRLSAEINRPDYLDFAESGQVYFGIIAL

Turning to `COP(=S)(OC)Oc1ccc(S(=O)(=O)N(C)C)cc1`, the outcome in experiment [1], in [2], in [3], in experiment [4], in experiment [5] and in experiment [6] was inactive. Moreover, the outcome in experiment [7], in [9], in experiment [10], in experiment [11], in experiment [12] and in experiment [13] was inactive. Moreover, the outcome in experiment [14], in [15], in experiment [16], in [17], in [18] and in experiment [19] was inactive. Also, the AC50 in experiment [8] is 0.0677 µM (active).
As for `O=C1C2(Cl)C3(Cl)C4(Cl)C(Cl)(Cl)C5(Cl)C3(Cl)C1(Cl)C5(Cl)C24Cl` (configuration not stated), the AC50 in experiment [1] was 35.1 µM (active); in experiment [2] it was 8.52 µM (active); in experiment [3] it was 11.1 µM (active); in experiment [4], 7.66 µM (active); in experiment [5], 11.1 µM (active); in experiment [6] it was 14.5 µM (active). Moreover, the AC50 in experiment [7] is 6.4 µM (active); in experiment [8], 7.55 µM (active); in [9], 10.7 µM (active); in experiment [10], 9.92 µM (active); in experiment [11], 10.6 µM (active); in experiment [12] it was 12 µM (active). The AC50 in experiment [13] was 11.6 µM (active); in experiment [14], 9.63 µM (active); in experiment [15], 7.7 µM (active); in experiment [16], 8.7 µM (active); in experiment [17], 8.18 µM (active); in experiment [18] it was 11.2 µM (active). In [19], the AC50 was 10.6 µM (active).
With `ClC(Cl)=C(Cl)C(Cl)=C(Cl)Cl`, the AC50 in experiment [1] was 20 µM (active); in experiment [2], 28.9 µM (active); in experiment [4], 31.4 µM (active); in experiment [7] it was 3.97 µM (active); in experiment [8] it was 31 µM (active); in [11], 32.1 µM (active). For the same compound, the AC50 in [12] is 33.2 µM (active); in experiment [13], 30.9 µM (active); in experiment [14] it was 31.4 µM (active). Further, the result in experiment [3], in experiment [5], in experiment [6], in [9], in experiment [10] and in [15] was inactive. Moreover, the outcome in experiment [16], in experiment [17], in experiment [18] and in [19] was inactive.
